The labels stand for the following.
B1: ENSMUSG00000061578.897|Ksr2|214:218 (ssRNA)
RNA: GGGAGUUCUACAGUCCGACGAUCGCUUCGAUAUCCGCAUGCUAUCCUGGGACACUACCCAAACCCUAGCACUCUCCCAGUGACUCUCCUAUGAGUACAUAUGCCAUCCUGCUUCCUUUGUGGCAAAACCCUGGGUCACCCAGAGACAGAUUUCCCAGAAUCCCUGGGCCACUUCUCAAUUCUACCCAUGACAGACAUGUCCCAUCCAUGAGCCCAGAUAGUCAAAGACUUCAGCACAAGGGUGUUUAGAGUAGGCACACACGAAGUAUCAAUAAGGUUAUUGAGAUGAGGAUUUAGAAAGAUCCUCUUGCGGUCGCACUAGUGUGGAAUUCUCGGGUGUCAAGG
B2: ENSMUSG00000090935.723|Synj2bp (ssRNA)
RNA: GGGAGUUCUACAGUCCGACGAUCGCUUCGAUAUCCGCAUGCUAAACAUUGUUUUAUUCCUAGGUGCUCAGGACAGACUGAUCAACCUCCAGUAACAUAUGUGGUUAGUAAGUGCUUCAGCUUGUGUAGCCAUUAAUAACCAAGUCAUAGGAUUGUGAAUCUAAAAUACUCCUGGGUAAAAUUUGUAUUAGAAUGGAAAAAAAAAUGAGGGUCAGAAAGGUGAGCUAACUUCAAGUUAGAUACUCCCCUCUAUUUUGGUCUCAAAUUUGUUUUAGUGUGUCCACAACAUGAAAACAUACAAAAACUCUUGCGGUCGCACUAGUGUGGAAUUCUCGGGUGUCAAGG
B3: ENSMUSG00000058297.523|Spock2 (ssRNA)
RNA: GGGAGUUCUACAGUCCGACGAUCGCUUCGAUAUCCGCAUGCUAUGGGUGGGCACAGGUCUGCCUUGCUCCAGCCCCCUCCCUUGGUUUCUGUUGGUACCCAUUUGGCUUUUAUCUGCUUUCUGCUUCACCACUAAGUGCGUAGGUGGGGUCUUUUGAUAUCGGCUCCCCAAAGCCCAAGCCCACAGCCCUAGGAGAGAACCAGGGGCCCAUCUUUGACACCUGGGCCAUCACGAGCCCUCCCGCCUGCAGUUGUCCUAGGGAAAGACCUGGGGGUGCAAAAGGAGAUUCAAGACAUCCGUACCCUCUUGCGGUCGCACUAGUGUGGAAUUCUCGGGUGUCAAGG
B4: ENSMUSG00000004113.207|Cacna1b|52:56;242:246 (ssRNA)
RNA: GGGAGUUCUACAGUCCGACGAUCGCUUCGAUAUCCGCAUGCUAAGGAAGCAUCGGGUGGAUUGGGUGGGAGCUGCUCAGAGCAGCACGGGGGCUACACACUUAGGGACAUUGACAGUGUCCAUCAGCAUGUCAGAGAAGCAGCUGUAGUGCCCGUGUUUCUCCCUGAGUCAUGGGUUCUGAAGAAGCCAGAGCGGCACAAUGCGUGCUUGCAUGAGGCACUUUCAGCCUUUUUAAAUCUGACUCUCAGGGAUGGGAUGCCUGCCAAGUAGGGUGUAAUCUCUGUACACAUUUUAAAACAACAACUCUUGCGGUCGCACUAGUGUGGAAUUCUCGGGUGUCAAGG

Over roughly 9,900 sequences, “r (bound/input frequency ratio)” has its median near 0.7; the highest 2% begin near 6.5. Only a selection was taken, and the highest values are over-represented in it overall.

TDP-43, sequence (Q13148 whole entry): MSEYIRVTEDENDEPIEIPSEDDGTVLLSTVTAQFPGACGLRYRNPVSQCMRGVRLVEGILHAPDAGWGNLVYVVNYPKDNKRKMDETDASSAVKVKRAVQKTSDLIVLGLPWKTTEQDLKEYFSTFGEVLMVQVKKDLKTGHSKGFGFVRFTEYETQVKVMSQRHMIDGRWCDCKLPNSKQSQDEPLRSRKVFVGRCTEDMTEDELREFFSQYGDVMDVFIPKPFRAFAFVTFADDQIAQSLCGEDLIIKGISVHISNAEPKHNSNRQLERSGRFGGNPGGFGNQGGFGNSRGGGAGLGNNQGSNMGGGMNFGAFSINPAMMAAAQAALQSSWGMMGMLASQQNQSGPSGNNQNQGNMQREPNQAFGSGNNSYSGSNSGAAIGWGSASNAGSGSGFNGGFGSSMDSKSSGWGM

The target of the test is TDP-43 (Homo sapiens, UniProt Q13148 1-414). Description: RNA Bind-n-Seq with designed 260-mer pool; 25 mM Tris-HCl, 150 mM KCl, 3 mM MgCl2, BSA (printed 500 mg/mL), 20 units/mL SUPERase IN; pH not stated; 500 nM RNA pool, 1 h, 4 C; TDP-43 5, 50, 500 nM; high values mean tight binding. To be noted: protein: recombinant; tags: SBP (GST cleaved off with PreScission; pGEX-GST-SBP). In short, it runs like this:
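For each oligo, R gives binding as its mapped-read-normalized abundance after pulldown divided by its abundance in input. Bead-captured SBP-tagged TDP-43 (5, 50 or 500 nM) was incubated with 500 nM of an in vitro-transcribed 260-nt 3′ UTR oligo pool for 1 h at 4 °C in 25 mM Tris-HCl, 150 mM KCl, 3 mM MgCl2, BSA and SUPERase IN on streptavidin beads. Washed, biotin-eluted RNA was reverse transcribed, PCR-amplified and sequenced.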
On to B1, for which the binding signal was 0.295 R (bound/input frequency ratio).

With B2, the binding signal was 0.199 R (bound/input frequency ratio).

With B3, the binding signal is 0.928 R (bound/input frequency ratio).

On to B4, for which the binding signal was 0.888 R (bound/input frequency ratio).
